Test results taken from PubChem BioAssay (NCI).
Compounds without any hit were thinned out: in the full panel of roughly 83,000, 20% have a hit.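 In brief: 96-well plates, 48 h treatment, single concentration, percent growth endpoint.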 Active and inactive are the calls of the source. How the source made its calls: active means growth percent below 10; inactive means the rest.

Experiments:
Assay in all cases: NCI-60 one-dose screen, 48 h (100 = growth as untreated, 0 = no growth, -100 = all killed)
Conditions in all cases: 10 µM
[1] = test system: HCT-15 colon
[2] = test system: HT29 colon
[3] = test system: SNB-75 CNS
[4] = test system: SNB-19 CNS
[5] = test system: PC-3 prostate
[6] = test system: SK-MEL-5 melanoma
[7] = test system: UACC-62 melanoma
[8] = test system: LOX IMVI melanoma
[9] = test system: SK-MEL-28 melanoma
[10] = test system: U251 CNS

Measured: growth

CC1CC(c2ccc(N(C)C)cc2)=NN1c1nc(O)c(C2=c3cc(Br)ccc3=NC2=O)s1 (centres undefined)
active: [8] -46.1%
inactive: [1] 50.5% | [2] 83.5% | [3] 89.9% | [4] 94.7% | [5] 53.2% | [6] 73.5% | [7] 98.5% | [9] 110%

COc1ccccc1[C@H]1C(C(=O)c2ccc(Cl)cc2)C2(N[C@@H]1c1ccccc1)C(=O)Nc1ccc(Cl)cc12 (some centres undefined)
inactive: [3] 40.9% | [4] 21.2% | [10] 17% | [5] 13.3% | [9] 35.1%
active: [2] -3.95% | [6] -75.4% | [7] -27.3% | [8] -74.6%

COc1cc(/C=C/C(=O)c2ccc(NC(=O)CSc3nnc(-c4c[nH]c5ccccc45)n3-c3ccccc3)cc2)cc(OC)c1OC
active: [8] 4.61%
inactive: [2] 51% | [3] 94.9% | [4] 68.9% | [10] 18.7% | [5] 65.6% | [6] 90.2% | [7] 59.1% | [9] 104%

Cc1ccc(-c2nc3ccc(C(=O)N=Nc4c(O)[nH]c5ccc([N+](=O)[O-])cc45)cc3[nH]2)cc1
inactive: [2] 66.6% | [3] 78.4% | [4] 55.4% | [5] 60.8% | [6] 89.3% | [7] 85.6% | [8] 54.9% | [9] 60.4%
active: [10] 5.86%

O=C(CSc1nnc(-c2ccc3nc(-c4ccccc4)[nH]c3c2)o1)Nc1ccc(Cl)cc1
inactive: [2] 17.4% | [3] 66.1% | [4] 63.9% | [5] 43.3% | [6] 15.3% | [7] 34.3% | [9] 41.8%

O=C1Nc2ccc(Cl)cc2/C1=C/c1cccc(OCc2ccccn2)c1
inactive: [3] 34.8%
active: [2] -63.8% | [4] 0.791% | [10] -90.7% | [5] -9.7% | [6] -47.3% | [7] -81.2% | [8] -89.9% | [9] -49.2%

O=C1Nc2cc(Cl)ccc2/C1=C/c1ccc(OCc2ccc(Br)cc2F)cc1
active: [2] 5.82% | [3] -12.2% | [4] -45.4% | [10] -94.6% | [5] -42.3% | [6] -66.7% | [7] -75.2% | [8] -94.5% | [9] -60.7%

O=C(Nc1cccc(C(F)(F)F)c1)c1cncc(C#Cc2cnc3cccnn23)c1
inactive: [2] 49.4% | [3] 122% | [4] 82.7% | [5] 35.3% | [6] 25.6% | [7] 35.4% | [8] 22.1% | [9] 63.2%

CC(=O)c1ccc(NC(=O)NCn2c(=O)[nH]c3ccccc3c2=O)cc1
inactive: [2] 105% | [3] 99.9% | [4] 90.4% | [10] 86.7% | [5] 86.9% | [6] 96.8% | [9] 103%

COC[C@@H](CC(C)C)N=C1NC(=O)/C(=C/c2ccc3ncoc3c2)N1
active: [2] 8.17% | [3] -9.28% | [6] 3.83% | [7] -27.3% | [8] 6.76% | [9] 0.832%
inactive: [4] 17.5% | [10] 16.4% | [5] 42.4%

CC(=O)Nc1nc(-c2ccc(N3CCN(C)CC3)c(NS(=O)(=O)c3ccc(C(F)(F)F)cc3)c2)cs1
active: [2] -18.7% | [3] 1.07% | [7] 6.26% | [8] -85.4% | [9] 5.39%
inactive: [4] 45.6% | [10] 23.1% | [5] 30.3%

COc1nccnc1NS(=O)(=O)c1ccc(NC2=C(Cl)C(=O)c3nc(C)ccc3C2=O)cc1
inactive: [2] 120% | [3] 111% | [4] 97.9% | [10] 96.9% | [5] 80.2% | [6] 100% | [7] 101% | [8] 71.7% | [9] 121%

CCN1CCN(c2ccc(NC(=O)Nc3ccc(-c4cc(C(=O)NC(C)C)c5ncccc5n4)cc3)cc2C(F)(F)F)CC1
active: [2] -82.3% | [3] -94.3% | [4] -81.7% | [10] -89.5% | [5] -55.3% | [6] -100% | [8] -100% | [9] -98.9%

O=c1[nH]c2ccccc2cc1CSc1ccc(Nc2nccc(-c3ccc(C(F)(F)F)cc3)n2)cc1
inactive: [2] 28.8% | [3] 19.1% | [4] 33.1% | [5] 43.8% | [6] 89.2% | [7] 81.9% | [8] 15.5% | [9] 78.7%
active: [10] -26.4%

CCCCCCCCCCCCCCCCCCCC(=O)NCCc1c[nH]c2ccc(OC(=O)CCCC(=O)OCCOOCCOOCCOOCCOOCCOOCCOOCCOOCCOOCCOOCCOOCCOOCCOC)cc12
active: [10] -31.3%
inactive: [2] 63.4% | [3] 110% | [4] 69.1% | [5] 22% | [6] 99.6% | [7] 67.1% | [8] 27.2% | [9] 88%

COc1ccc(CCN2C(=O)/C(=C/c3csc(C#N)n3)SC2=S)cc1
inactive: [3] 53.2% | [4] 72.2% | [10] 21.4% | [5] 32.8% | [6] 36.6%
active: [2] -49.4% | [7] -26.6% | [8] -78.5% | [9] -10.9%

Cc1cc(=O)oc2cc(OCCCCOc3ccc(/C=C/C(=O)Nc4ccccc4[N+](=O)[O-])cc3)ccc12
inactive: [2] 117% | [3] 103% | [4] 97.8% | [10] 106% | [5] 109% | [6] 102% | [7] 94.9% | [8] 107% | [9] 103%

O=C(CNc1nc(-c2ccccc2)cs1)Nc1ccc(Cl)cc1[N+](=O)[O-]
active: [2] -14.8% | [3] -19.2% | [4] 5.15% | [10] -52.1% | [6] -100% | [7] -70.5% | [8] -97.2% | [9] -69.4%
inactive: [5] 10.5%

O=C1NC(=NC23CC4CC(CC(C4)C2)C3)N/C1=C\c1ccc2ncsc2c1
inactive: [2] 13.6% | [10] 10.2% | [5] 11.4%
active: [3] -44.1% | [4] 6.09% | [6] 2.01% | [7] 7.15% | [8] 2.05% | [9] 0.351%

CN1CCN(Cc2ccc(C(=O)Nc3cccc(Nc4ccc5c(O)cccc5n4)c3)cc2C(F)(F)F)CC1
inactive: [3] 33.1% | [5] 10.8%
active: [2] -50.8% | [4] -64.3% | [10] -35.3% | [6] -100% | [7] -79.9% | [8] -100% | [9] -95%

O=C1Nc2ccc(Cl)cc2/C1=C/c1ccc(OCc2ccc(Br)cc2F)cc1
inactive: [2] 40.5% | [3] 18.3% | [4] 23% | [5] 41.4% | [6] 32.6% | [7] 32.5% | [9] 63.7%
active: [10] -5.75% | [8] 7.62%

C/C(=N\N=C\c1ccc(Cl)c([N+](=O)[O-])c1)c1ccc2c(c1)Nc1ccccc1S2
inactive: [2] 35.5% | [3] 109% | [4] 31.2% | [5] 13.5% | [6] 38.8% | [7] 38.8% | [8] 37.2% | [9] 60.9%
active: [10] -35%

CCOC(=O)CNC(=O)CN(Cc1ccccc1)C(=O)[C@@]1(C)CCC[C@]2(C)[C@H]3CC4C(C(C)C)=C[C@]3(CC[C@H]21)[C@@H]1C(=O)CCC(=O)[C@H]41
active: [8] -75.1%
inactive: [2] 41.1% | [3] 86.2% | [4] 81.1% | [10] 63.8% | [5] 35.3% | [6] 68.6% | [7] 38.9% | [9] 62.7%

CS(=O)(=O)Nc1ccc(-c2ccc3c(c2)ncn3-c2ccc(NC(=O)Nc3ccc(Br)cc3)cc2)cc1
inactive: [3] 21.4% | [4] 16.6% | [5] 10.4%
active: [2] 7.09% | [10] 3.88% | [6] -86.2% | [7] -35.6% | [8] 1.1% | [9] 1.57%

[2H]C([2H])([2H])Oc1ccc2ncc(C#Cc3cncc(C(=O)Nc4ccc(CN5CCN(C)CC5)c(C(F)(F)F)c4)c3)n2n1
active: [2] -52.8% | [3] -66.4% | [4] -57.9% | [10] -31.4% | [5] -61.6% | [6] -96.1% | [7] -77.5% | [8] -68.4% | [9] -83.8%

Cc1ccc(-c2nc(Nc3ccc(C)c(S(N)(=O)=O)c3)c3ccccc3n2)cc1
inactive: [2] 43.1% | [3] 116% | [4] 91.4% | [10] 18.6% | [5] 43.9% | [6] 86.7% | [7] 87.8% | [9] 113%
active: [8] 2.94%

NC1=NC(c2ccccc2Cl)N=C(Nc2nn[nH]n2)N1 (centres undefined)
inactive: [2] 115% | [3] 95.2% | [4] 99.6% | [10] 97.5% | [5] 103% | [6] 98% | [7] 94.1% | [8] 94.2% | [9] 124%

O=C(Nc1cccc(C(F)(F)F)c1)c1cncc(C#Cc2cnc3ccc(N4CCOCC4)nn23)c1
active: [2] 5.68% | [3] -39.9% | [4] -6.03% | [10] -3.92% | [5] 6.2% | [6] -66.9% | [7] -22.1% | [8] -87.9% | [9] -17.8%

O/N=C(\CSc1nnc(-c2c[nH]c3ccccc23)n1-c1ccccc1)c1ccc(Br)cc1
active: [2] -76.9% | [3] -19.9% | [4] -9.28% | [10] 9.73% | [5] -64.4% | [6] -24.5% | [7] -90.5% | [8] -87.4% | [9] -26.3%
